PubChem BioAssay (EPA / NIEHS)
Records with an inconclusive call do not appear. The source made the active and inactive calls. How the source made its calls, unless noted: active means hit-call score of the fitted dose curve at least 0.9, where 1 is the maximum; inactive means score below 0.9.

What was measured:
[1] = ACEA_ER_80hr: ACEA Biosciences xCELLigence Real-Time Cell Analysis on Estrogen Receptor Agonism for Proliferation (AID 2282667; active means hit-call score of the fitted dose curve at least 0.9, where 1 is the maximum); conditions: T47D proliferation, impedance (xCELLigence), 80 h
Summary of the method: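 Real-time electrical impedance tracked growth of the human breast line T47D, with the 80 h post-dosing value used. Dosing spanned eight 1:4 steps down from a 100 uM final top concentration, run in duplicate.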

[2] = ATG_CRE_CIS: Attagene CIS-FACTORIAL HepG2 Assay for human cAMP Responsive Element (CRE) binding protein 3 (AID 2282926); conditions: HepG2 CRE cis-reporter, Attagene multiplexed mRNA; actives raise or lower the signal
Summary of the method: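 Assay format: transient reporter transfection of HepG2, 24 h treatment, total RNA isolation with DNase I step. Reporter abundance read by fluorescence after PCR and capillary separation; DMSO-normalised gain or loss fitting.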

[3] = molecular target: CCAAT/enhancer-binding protein beta (Homo sapiens) (UniProt P17676); experiment: ATG_C_EBP_CIS: Attagene CIS-FACTORIAL HepG2 Assay for human CCAAT/Enhancer Binding Protein (C/EBP) beta (AID 2282927); conditions: HepG2 Attagene cis-factorial transcription factor reporter; actives raise or lower the signal
Summary of the method: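 HepG2 transiently transfected with multiplexed reporter units under cis-regulatory promoters reporting endogenous C/EBPb activity. After 24 h exposure, reporter mRNA assayed by RT-PCR, fluorescent labelling, HpaI digestion and capillary electrophoresis; bidirectional fitting versus DMSO.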

[4] = ATG_DR4_LXR_CIS: Attagene CIS-FACTORIAL HepG2 Assay for human Liver X Receptor (LXR), DR4 submotif (AID 2282929); conditions: HepG2 Attagene DR4 cis-reporter, mRNA transcription; actives raise or lower the signal
Summary of the method: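 HepG2, transient MRTU transfection, cis-element (DR4) promoter; 24 h compound exposure; total RNA → oligo(dT) RT → PCR → 6-FAM primer extension → HpaI cut → CE. Gain/loss vs DMSO, bidirectional fit.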

[5] = molecular target: Aryl hydrocarbon receptor (Homo sapiens) (UniProt P35869); experiment: ATG_Ahr_CIS: Attagene CIS-FACTORIAL HepG2 Assay for human Aryl Hydrocarbon Receptor (Ahr) (AID 2282930); conditions: HepG2 AhR cis-factorial reporter transcription; actives raise or lower the signal
Summary of the method: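 HepG2 cells transiently transfected with cis-element-driven multiplexed reporter units; endogenous AhR activity read as reporter mRNA 24 h after dosing, via RT-PCR, 6-FAM labelling, HpaI digestion and capillary electrophoresis. Bidirectional fit relative to DMSO.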

[6] = ATG_AP_1_CIS: Attagene CIS-FACTORIAL HepG2 Assay for human Activator Protein 1 (AP-1) (AID 2282931); conditions: HepG2 Attagene cis-factorial AP-1 reporter mRNA; actives raise or lower the signal
Summary of the method: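 Transient MRTU transfection of HepG2 → 24 h chemical treatment → RNA isolation, RT-PCR, 6-FAM labelling, HpaI digest → capillary electrophoresis. Fit: bidirectional, DMSO negative control.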

[7] = ATG_AP_2_CIS: Attagene CIS-FACTORIAL HepG2 Assay for human Activator Protein 2 (AP-2) (AID 2282932); conditions: HepG2 AP-2 cis-reporter, Attagene transcription factor profiling; actives raise or lower the signal
Summary of the method: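 Read-out: fluorescent reporter mRNA via RT-PCR and capillary electrophoresis, 24 h post-dose in transiently transfected HepG2. Endogenous factors drive cis-promoter reporters; gain or loss of signal fitted bidirectionally against DMSO.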

[8] = ATG_BRE_CIS: Attagene CIS-FACTORIAL HepG2 Assay for human Bone Morphogenetic Protein (BMP) Response Element (BRE) (AID 2282933); conditions: HepG2 BMP response element reporter, Attagene transcription factor profiling; actives raise or lower the signal
Summary of the method: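 Endogenous transcription factor activity read in transiently transfected HepG2 cells after 24 h chemical exposure. Bidirectional curve fitting against DMSO; readout is reporter transcript level by RT-PCR with capillary electrophoresis of labelled products.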

[9] = molecular target: Retinoic acid receptor alpha (Homo sapiens) (UniProt P10276); experiment: ATG_DR5_RAR_CIS: Attagene CIS-FACTORIAL HepG2 Assay for human Retinoic Acid Receptor Alpha (RARE), DR5 submotif (AID 2282934); conditions: HepG2 Attagene cis-factorial RARE DR5 reporter, mRNA; actives raise or lower the signal
Summary of the method: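 HepG2 cells transiently transfected with multiplexed reporter units; DR5 cis-element drives reporter through endogenous transcription factors. After 24 h dosing, reporter mRNA quantified by RT-PCR, fluorescent labeling, HpaI digestion and capillary electrophoresis; bidirectional fitting versus DMSO.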

[10] = molecular target: Transcription factor E2F1 (Homo sapiens) (UniProt Q01094); experiment: ATG_E2F_CIS: Attagene CIS-FACTORIAL HepG2 Assay for human E2F Transcription Factor 1 (AID 2282935); conditions: HepG2 Attagene cis-reporter, E2F reporter RNA transcripts; actives raise or lower the signal
Summary of the method: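 Transient MRTU transfection of HepG2; 24 h compound exposure; RNA → oligo(dT) RT → PCR → FAM label → HpaI cut → CE fluorescence. Gain/loss of signal fit against DMSO.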

[11] = ATG_E_Box_CIS: Attagene CIS-FACTORIAL HepG2 Assay for human Enhancer Box (E-box) (AID 2282936); conditions: HepG2 E-box cis-reporter transcription, actives raise or lower the signal
Summary of the method: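 Transiently transfected HepG2, endogenous TF-driven reporters, 24 h dosing. Readout: RT-PCR plus capillary electrophoresis of fluorescent reporter fragments. Gain or loss of signal fitted bidirectionally against DMSO baseline.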

[12] = ATG_M_61_CIS: Attagene CIS-FACTORIAL HepG2 Assay for M61 Transcription Factor (Internal Marker) (AID 2282937); conditions: HepG2 Attagene CIS-FACTORIAL M61 internal marker reporter; actives raise or lower the signal
Summary of the method: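 Human liver HepG2, transient MRTU transfection (cis promoter elements), 24 h compound. Total RNA → oligo(dT) RT → PCR → FAM label → HpaI → CE. Internal background marker; bidirectional fitting, DMSO = baseline.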

[13] = ATG_EGR_CIS: Attagene CIS-FACTORIAL HepG2 Assay for human Early Growth Response 1 (EGR1) (AID 2282938); conditions: HepG2 Attagene CIS-FACTORIAL EGR reporter mRNA; actives raise or lower the signal
Summary of the method: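 Transient transfection of human HepG2 with multiple cis-regulated reporter units, chemical exposure 24 h, total RNA isolated. Reverse transcription, PCR, fluorescent labelling and capillary electrophoresis quantify reporter transcripts; activity fitted bidirectionally against DMSO.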

[14] = ATG_M_19_CIS: Attagene CIS-FACTORIAL HepG2 Assay for M19 Transcription Factor (Internal Marker) (AID 2282939); conditions: HepG2 Attagene CIS-FACTORIAL M19 internal marker reporter; actives raise or lower the signal
Summary of the method: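 Internal marker readout, fitted in both directions against DMSO, from HepG2 cells carrying transfected cis-element reporter constructs; RT-PCR and capillary electrophoresis of reporter mRNA after 24 h exposure.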

[15] = ATG_ERE_CIS: Attagene CIS-FACTORIAL HepG2 Assay for Estrogen Response Element (ERE) (AID 2282940); conditions: HepG2 ERE cis-reporter, Attagene RNA transcript; actives raise or lower the signal
Summary of the method: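 After 24 h compound treatment, RNA from transfected HepG2 cells was reverse-transcribed, reporter cDNA PCR-amplified, FAM-labelled, HpaI-cut and resolved by capillary electrophoresis. ERE-driven cis reporter transcripts reflect endogenous factors; gain or loss scored against DMSO.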

[16] = ATG_Ets_CIS: Attagene CIS-FACTORIAL HepG2 Assay for human Erythroblast Transformation Specific (ETS) (AID 2282941); conditions: HepG2 ETS cis-reporter transcription, actives raise or lower the signal
Summary of the method: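 Bidirectional fit versus DMSO of reporter mRNA signal, detected by RT-PCR and capillary electrophoresis in HepG2 cells transiently transfected with cis-element reporters and dosed 24 h.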

[17] = molecular target: Hepatocyte nuclear factor 3-beta (Homo sapiens) (UniProt Q9Y261); experiment: ATG_FoxA2_CIS: Attagene CIS-FACTORIAL HepG2 Assay for human Forkhead box A2 (FOXA2) (AID 2282942); conditions: HepG2 cis-reporter transcription factor activity, 24 h; actives raise or lower the signal
Summary of the method: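 Transient MRTU transfection of HepG2 liver cells; 24 h treatment; total RNA → oligo(dT) RT → PCR → FAM primer extension → HpaI cut → CE. Bidirectional fit vs DMSO.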

[18] = ATG_FoxO_CIS: Attagene CIS-FACTORIAL HepG2 Assay for human Forkhead box O (FoxO) (AID 2282943); conditions: HepG2 Attagene cis-reporter, FoxO element, mRNA; actives raise or lower the signal
Summary of the method: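 HepG2 cells transiently transfected with cis-element-driven reporter units report endogenous FoxO activity. After 24 h chemical exposure, reporter mRNA quantified by RT-PCR, fluorescent labeling, HpaI digestion and capillary electrophoresis; bidirectional fit versus DMSO.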

[19] = ATG_GATA_CIS: Attagene CIS-FACTORIAL HepG2 Assay for human GATA Binding Protein (AID 2282944); conditions: HepG2 GATA cis-element reporter, Attagene multiplex mRNA; actives raise or lower the signal
Summary of the method: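 Reporter transcripts from a GATA cis-regulated unit, among multiplexed reporters in transfected HepG2 cells, were measured by RT-PCR with capillary electrophoresis after 24 h dosing. Induction or loss scored relative to DMSO.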

[20] = ATG_CMV_CIS: Attagene CIS-FACTORIAL HepG2 Assay for human CMV (Internal Marker) (AID 2282928); conditions: HepG2 CMV promoter reporter, transcription factor profiling; actives raise or lower the signal;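 further: endpoint acts as a background internal control marker rather than a target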
Summary of the method: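 Reporter transcripts from transfected HepG2 cells are isolated after 24 h of chemical dosing, reverse-transcribed and amplified. Fragments labeled with 6-FAM are cut with HpaI and quantified by capillary electrophoresis; DMSO defines baseline.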

Measured: outcome

Sequence of Aryl hydrocarbon receptor (Homo sapiens) (P35869 whole entry, looked up): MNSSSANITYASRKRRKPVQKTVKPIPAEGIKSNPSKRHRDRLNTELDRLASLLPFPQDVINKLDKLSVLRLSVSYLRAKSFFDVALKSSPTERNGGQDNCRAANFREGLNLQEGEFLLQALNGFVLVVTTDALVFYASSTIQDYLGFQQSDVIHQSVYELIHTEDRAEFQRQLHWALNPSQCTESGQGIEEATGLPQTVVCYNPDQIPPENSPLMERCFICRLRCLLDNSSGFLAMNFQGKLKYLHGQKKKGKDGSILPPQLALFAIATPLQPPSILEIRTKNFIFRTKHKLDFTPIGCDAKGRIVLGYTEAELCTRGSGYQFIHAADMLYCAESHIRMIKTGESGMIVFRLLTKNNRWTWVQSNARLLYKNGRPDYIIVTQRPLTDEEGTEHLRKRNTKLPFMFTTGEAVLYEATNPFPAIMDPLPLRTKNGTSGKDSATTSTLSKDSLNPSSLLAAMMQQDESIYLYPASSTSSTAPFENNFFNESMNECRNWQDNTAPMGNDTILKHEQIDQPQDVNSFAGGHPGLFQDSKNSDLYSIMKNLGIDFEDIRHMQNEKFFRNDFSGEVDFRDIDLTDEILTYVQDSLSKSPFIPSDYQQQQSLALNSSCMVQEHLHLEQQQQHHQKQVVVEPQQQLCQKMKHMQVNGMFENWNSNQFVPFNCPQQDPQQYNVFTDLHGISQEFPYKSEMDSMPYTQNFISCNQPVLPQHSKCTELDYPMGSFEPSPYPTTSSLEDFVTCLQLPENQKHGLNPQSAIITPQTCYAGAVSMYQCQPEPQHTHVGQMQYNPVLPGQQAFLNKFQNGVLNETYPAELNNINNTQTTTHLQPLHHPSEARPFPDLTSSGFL
Sequence of CCAAT/enhancer-binding protein beta (Homo sapiens) (P17676 whole entry, looked up): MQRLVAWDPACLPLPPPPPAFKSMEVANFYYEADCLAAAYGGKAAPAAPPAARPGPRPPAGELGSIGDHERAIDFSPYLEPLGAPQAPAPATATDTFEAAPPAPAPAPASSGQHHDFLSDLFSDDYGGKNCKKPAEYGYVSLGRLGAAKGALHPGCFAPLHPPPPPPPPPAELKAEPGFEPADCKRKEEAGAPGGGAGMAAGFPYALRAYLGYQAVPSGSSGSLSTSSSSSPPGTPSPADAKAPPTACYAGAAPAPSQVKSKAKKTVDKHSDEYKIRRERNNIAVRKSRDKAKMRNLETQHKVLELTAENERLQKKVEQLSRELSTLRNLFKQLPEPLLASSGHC
Sequence of Retinoic acid receptor alpha (Homo sapiens) (P10276 whole entry, looked up): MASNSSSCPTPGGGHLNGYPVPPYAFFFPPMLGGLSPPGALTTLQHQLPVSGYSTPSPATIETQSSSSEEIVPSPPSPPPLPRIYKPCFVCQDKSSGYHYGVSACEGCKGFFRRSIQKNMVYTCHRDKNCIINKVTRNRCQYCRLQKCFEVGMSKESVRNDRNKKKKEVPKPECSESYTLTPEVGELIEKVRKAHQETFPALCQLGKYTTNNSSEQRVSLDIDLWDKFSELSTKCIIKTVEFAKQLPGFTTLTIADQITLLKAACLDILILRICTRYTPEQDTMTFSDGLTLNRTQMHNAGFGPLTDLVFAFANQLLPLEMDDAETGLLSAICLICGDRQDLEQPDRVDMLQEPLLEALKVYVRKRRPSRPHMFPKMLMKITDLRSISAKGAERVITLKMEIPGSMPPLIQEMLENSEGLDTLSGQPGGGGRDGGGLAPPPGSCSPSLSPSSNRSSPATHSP
Sequence of Hepatocyte nuclear factor 3-beta (Homo sapiens) (Q9Y261 whole entry, looked up): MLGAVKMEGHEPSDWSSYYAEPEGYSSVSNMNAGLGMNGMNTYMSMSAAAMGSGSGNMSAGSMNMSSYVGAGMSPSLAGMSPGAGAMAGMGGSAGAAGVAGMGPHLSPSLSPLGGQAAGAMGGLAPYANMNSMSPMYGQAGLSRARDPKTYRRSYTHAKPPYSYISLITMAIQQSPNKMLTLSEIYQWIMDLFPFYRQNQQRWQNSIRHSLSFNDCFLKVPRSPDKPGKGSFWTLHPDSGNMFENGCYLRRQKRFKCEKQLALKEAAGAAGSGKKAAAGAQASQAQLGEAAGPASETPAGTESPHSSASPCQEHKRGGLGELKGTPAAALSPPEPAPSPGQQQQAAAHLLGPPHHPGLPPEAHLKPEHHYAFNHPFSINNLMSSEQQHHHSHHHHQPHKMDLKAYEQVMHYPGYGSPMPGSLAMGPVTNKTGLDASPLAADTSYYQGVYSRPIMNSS
Sequence of Transcription factor E2F1 (Homo sapiens) (Q01094 whole entry, looked up): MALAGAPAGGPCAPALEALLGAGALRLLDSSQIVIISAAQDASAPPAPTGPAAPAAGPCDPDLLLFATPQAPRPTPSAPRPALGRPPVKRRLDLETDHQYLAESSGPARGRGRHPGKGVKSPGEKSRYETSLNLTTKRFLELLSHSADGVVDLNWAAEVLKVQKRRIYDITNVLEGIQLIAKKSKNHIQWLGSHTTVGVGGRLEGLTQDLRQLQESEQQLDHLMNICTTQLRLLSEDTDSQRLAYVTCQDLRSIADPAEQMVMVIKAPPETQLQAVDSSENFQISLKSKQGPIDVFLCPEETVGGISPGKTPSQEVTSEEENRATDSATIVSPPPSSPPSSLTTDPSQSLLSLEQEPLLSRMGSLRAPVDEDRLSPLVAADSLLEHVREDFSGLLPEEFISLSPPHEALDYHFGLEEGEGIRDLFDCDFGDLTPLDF

CC(C)(C)c1cc(Cc2cc(C(C)(C)C)c(O)c(C(C)(C)C)c2)cc(C(C)(C)C)c1O
not listed: [20]
inactive: all other assays above

O=S(=O)(O)CCC(F)(F)C(F)(F)C(F)(F)C(F)(F)F
not listed: [4] | [20]
inactive: all other assays above

FC(F)(F)C(F)(F)C(F)(F)C(F)(F)C(F)(F)C(F)(F)CC[Si](Cl)(Cl)Cl
not listed: [20]
inactive: all other assays above

CC(C)=CCCC(C)O (stereo not given)
not listed: [3]
inactive: all other assays above
